This note sets out measurements from the supplement of paper PMC6555819.

Assay in all cases: PBM binding z-score (relative to random genomic background probes); higher = stronger binding; sequences stand for … in GC…GCGATTGACAGCGTAGAATGAAGG
For assay [1], the system named is RARb homodimer (NR concentration 270 nM). The procedure, abridged: (§1)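 For binding z-scores, the reference was random background probes on custom Agilent 4×180K protein-binding microarrays. These arrays were incubated 1 h with ligand-free nuclear receptor dimers in PBS pH 7.4, 2% milk, 0.02% Triton X-100, 1 mM DTT, 0.2 mg/mL BSA and 0.4 mg/ml salmon testes DNA. Fluorescence was scanned after antibody detection of each partner (one per run) and regression-normalized.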

Assay [2] has as its system RARg:RXRa (NR concentration 270 nM, RXRa partner concentration 90 nM). The procedure, abridged: as §1
Assay [3] relates to RARg homodimer (NR concentration 270 nM). The procedure, abridged: as §1
Assay [4] concerns RXRa DBDmut IVT, anti-RXR (DBD mutation: RXRa K156A/R161A, NR concentration 90 nM). A digest of the protocol: as §1
For assay [5], the system named is RXRa homodimer (NR concentration 180 nM). The procedure, abridged: as §1
Assay [6] concerns THRa:RXRa (NR concentration 90 nM, RXRa partner concentration 90 nM). A digest of the protocol: as §1
The test system of assay [7] is THRa homodimer (NR concentration 90 nM). The procedure, abridged: as §1
Assay [8] deals with VDR homodimer (NR concentration 270 nM). A digest of the protocol:
as §1

Regarding TCTGTTAGGTCAGTTGGTCAGCTAACGAGCTGCC, the PBM binding z-score in assay [1] was determined as 3.01; in assay [2], 3.01; in assay [3], 4.2; in assay [4], 1.33; in assay [5] it was 1.19; in assay [6], 2.68. Also, the PBM binding z-score in assay [7] stood at 1.69; in assay [8], 0.469.
With CGTCCAAGGTCAGAAAGGTCAGTGAATGCCGAGT, the PBM binding z-score came to 5.58 in assay [1]; 6.18 in assay [2]; 6.89 in assay [3]; 3 in assay [4]; 5.59 in assay [5]; 4.14 in assay [6]. Moreover, the PBM binding z-score in assay [7] was 2.3; in assay [8], 4.66.
Consider CGTCCAAGGCCAGCAGGTCAGTGAAAGCGACGTG, for which the PBM binding z-score is 2.34 in assay [1]; 1.85 in assay [2]; 2 in assay [3]; -0.479 in assay [4]; 0.648 in assay [5]; 1.3 in assay [6]. The PBM binding z-score in assay [7] is 0.193; in assay [8], -0.465.
With GCGACTGGGGCAAAGCATGTTACCATAAGGTTGG, the PBM binding z-score in assay [1] came out at 0.192; in assay [2], 0.235; in assay [3], 0.278; in assay [4] it was 0.0488; in assay [5], 0.0784; in assay [6] it was 0.269. Further, the PBM binding z-score in assay [7] is -0.43; in assay [8], -0.625.
On to CCAGACAGGTGAAAGATAACTCAGTCTGGTACGC, for which the PBM binding z-score in assay [1] was found to be 0.244; in assay [2], 0.614; in assay [3] it was 0.6; in assay [4] it was 0.193; in assay [5] it was 0.775; in assay [6], 0.125. In addition, the PBM binding z-score in assay [7] is -0.296; in assay [8], 0.339.
As to CCTACTGGGCCATTAGGTCATTGATATCAACGTT, the PBM binding z-score in assay [1] worked out at 2.8; in assay [2] it was 2.38; in assay [3], 2.12; in assay [4], 0.292; in assay [5] it was 1.04; in assay [6], 2.63. Moreover, the PBM binding z-score came out at 2.27 in assay [7] and 1.01 in assay [8].
For the sequence ACAGACAGGTGAGTGAAGGTAACTAAGCTGGACG, the PBM binding z-score is 0.0814 in assay [1]; 0.264 in assay [2]; 0.483 in assay [3]; -0.523 in assay [4]; 0.122 in assay [5]; 1.38 in assay [6]. In addition, the PBM binding z-score in assay [7] was -0.413; in assay [8] it was -0.429.
